Results filed as inconclusive are left out. The source made the active and inactive calls. Unless noted, calls come from the whole dose curve; as a rule, active = well fitted curve in the direction sought with a large enough effect in the repeat runs; inconclusive = weak or mixed curves; inactive = no such curve, though single readings can be large; an effect the other way counts as inactive or inconclusive.
Key:
[1] = A CellTox Green Cytotoxicity Assay to monitor cytotoxicity in HepG2 cells - 0 hour (AID 1224882); note: nearly all actives have a fitted effect of over 35% in size
Procedure, shortened: (§1)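 Cells and non-lytic dye reagent are dispensed together (600 HepG2 cells/well) and incubated 5 h before DMSO compound transfer. Kinetic fluorescence is then recorded in the same wells during 40 h at 37 C.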

[2] = A CellTox Green Cytotoxicity Assay to monitor cytotoxicity in HEK293 cells - 8 hour (AID 1224884); note: nearly all actives have a fitted effect of over 35% in size
Procedure, shortened: (§2)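 Cells (HEK293, 600/well) and dye reagent are dispensed together. After 5 h at 37 C, 23 nL compound is pinned in. Plates stay at 37 C for 40 h with fluorescence read at 0h, 8h, 16h, 24h, 32h and 40h.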

[3] = qHTS RealTime-Glo MT Cell Viability Assay in HepG2 cells - 16 hour (AID 1224885); note: nearly all actives have a fitted effect of over 50% in size
Procedure, shortened: (§3)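 Cell number in HepG2 cultures estimated from NanoLuc luminescence generated by metabolic reduction of a prosubstrate by living cells. The homogeneous, nonlytic format allowed repeated reads at 0, 8, 16, 24, 32 and 40 h of compound exposure.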

[4] = qHTS RealTime-Glo MT Cell Viability Assay in HEK293 cells - 24 hour (AID 1224886); note: top concentration of the series differs between compounds; nearly all actives have a fitted effect of over 50% in size
Procedure, shortened: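 Homogeneous bioluminescent viability format in HEK293 cells (600 cells/well). Following 5 h at 37 C/5% CO2, 23 nL compound was pintooled; the signal was measured repeatedly during 40 h incubation.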

[5] = qHTS RealTime-Glo MT Cell Viability Assay in HEK293 cells - 8 hour (AID 1224887); note: top concentration of the series differs between compounds; nearly all actives have a fitted effect of over 50% in size
Procedure, shortened: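 Real-time viability in HEK293: signal arises when living cells convert a prosubstrate for NanoLuc in the medium, so luminescence tracks viable cell number. Compound (23 nL, DMSO) added 5 h post-seeding; kinetic reads at 0–40 h, 37 C.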

[6] = A CellTox Green Cytotoxicity Assay to monitor cytotoxicity in HEK293 cells - 16 hour (AID 1224888); note: nearly all actives have a fitted effect of over 35% in size
Procedure, shortened: as §2

[7] = qHTS RealTime-Glo MT Cell Viability Assay in HepG2 cells - 0 hour (AID 1224889); note: nearly all actives have a fitted effect of over 50% in size
Procedure, shortened: as §3

[8] = A CellTox Green Cytotoxicity Assay to monitor cytotoxicity in HepG2 cells - 8 hour (AID 1224890); note: nearly all actives have a fitted effect of over 45% in size
Procedure, shortened: as §1

[9] = qHTS assay to identify small molecule antagonists of the estrogen receptor alpha (ER-alpha) signaling pathway using the BG1 cell line in the presence of 0.1 nM 17-beta-estradiol - cell viability counter screen (AID 1259241); note: nearly all actives have a fitted effect of over 40% in size
Procedure, shortened: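 VM7Luc4E2, 4,000 cells/well, phenol red-free medium + 10% charcoal-stripped FBS; 24 hr plating; cpd + 0.1 nM E2 final, 22 hr 37C/5% CO2; CellTiter-Fluor 30 min, fluorescence.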

[10] = qHTS assay to identify small molecule antagonists of the androgen receptor (AR) signaling pathway using the MDA cell line in the presence of 0.5 nM R1881 - cell viability counter screen (AID 1259242); note: nearly all actives have a fitted effect of over 45% in size
Procedure, shortened: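 Steps: plate MDA-kb2 cells, rest 5 hr at 37C without CO2; pin in compounds in DMSO; add R1881 to 0.5 nM final; incubate 16 hr; add CellTiter-Fluor, 30 min; read fluorescence.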

[11] = molecular target: Estrogen receptor (Homo sapiens) (UniProt P03372); experiment: qHTS assay to identify small molecule antagonists of the estrogen receptor alpha (ER-alpha) signaling pathway using the BG1 cell line in the presence of 0.1 nM 17-beta-estradiol (AID 1259244); note: nearly all actives have a fitted effect of over 50% in size
Chain of Estrogen receptor (Homo sapiens) (P03372 whole entry, looked up): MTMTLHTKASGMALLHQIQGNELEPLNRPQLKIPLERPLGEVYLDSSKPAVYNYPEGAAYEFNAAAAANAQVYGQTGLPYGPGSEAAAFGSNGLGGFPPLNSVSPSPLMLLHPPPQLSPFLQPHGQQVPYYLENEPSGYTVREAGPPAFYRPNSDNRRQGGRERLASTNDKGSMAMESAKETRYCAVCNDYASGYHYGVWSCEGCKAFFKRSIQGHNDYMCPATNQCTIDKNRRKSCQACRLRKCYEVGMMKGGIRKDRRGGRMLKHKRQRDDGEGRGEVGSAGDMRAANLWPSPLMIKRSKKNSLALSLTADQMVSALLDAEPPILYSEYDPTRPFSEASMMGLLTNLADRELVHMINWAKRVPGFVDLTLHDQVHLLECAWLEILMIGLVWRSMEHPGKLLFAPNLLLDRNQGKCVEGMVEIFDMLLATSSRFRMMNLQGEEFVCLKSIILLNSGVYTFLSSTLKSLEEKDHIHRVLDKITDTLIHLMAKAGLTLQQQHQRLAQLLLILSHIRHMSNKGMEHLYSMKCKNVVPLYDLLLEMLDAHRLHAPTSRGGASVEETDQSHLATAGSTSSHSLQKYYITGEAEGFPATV
Procedure, shortened: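 Antagonist mode: compounds in DMSO are pinned onto VM7Luc4E2 reporter cells, 0.1 nM final 17beta-estradiol is added, and after 22 h at 37C luciferase luminescence is measured with ONE-Glo.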

[12] = qHTS assay to identify small molecule phospholipidosis (PLD) inducers (AID 1259344; active = well fitted curve in the direction sought with a large enough effect; an effect the other way counts as inactive or inconclusive)
Procedure, shortened: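 Cells (HepG2, 900 per well) attach for 4 h, receive LipidTOX Red and compound together, incubate 24 h at 37 C, are fixed 30 min with paraformaldehyde/Hoechst, then imaged at one site per well.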

[13] = qHTS assay to identify small molecule HDAC inhibitors (AID 1259364);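 note: wild-type HCT-116 cells with endogenous class I/II HDAC activity; top concentration of the series differs between compounds; nearly all actives have a fitted effect of over 45% in size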
Procedure, shortened: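 Cells (HCT-116, wild type) are seeded at 1,500 per well, incubated overnight, treated with compound in DMSO for 2 hr, then developed with HDAC-Glo I/II reagent for 30 min at room temperature.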

[14] = qHTS assay to identify small molecule HDAC inhibitors - cell viability counter screen (AID 1259365)
Procedure, shortened: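 Luminescence from CellTiter-Glo, developed 30min at room temperature, reports viability of wild-type HCT-116 cells treated 2hr with compounds at 37 C and 5% CO2 after overnight plating.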

[15] = qHTS assay to identify small molecule agonists of the sonic hedgehog signaling (Shh) pathway - cell viability counter screen (AID 1259366); note: nearly all actives have a fitted effect of over 50% in size
Procedure, shortened: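 Cytotoxicity counter screen run in the same wells as the Shh reporter assay. NIH/3T3 cells carrying a Gli1 response element–driven luciferase were treated with DMSO-dissolved compounds for 24hr, and live-cell protease activity was measured with CellTiter-Fluor.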

[16] = qHTS assay to identify small molecule antagonists of the sonic hedgehog signaling (Shh) pathway - cell viability counter screen (AID 1259367); note: nearly all actives have a fitted effect of over 55% in size
Procedure, shortened: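 Cytotoxicity was assessed in parallel with Shh reporter activity by measuring live-cell protease fluorescence (CellTiter-Fluor) in NIH/3T3 cells stably carrying Gli1-Luc, treated with compound under conditioned medium stimulation for 23 hr plus 1 hr reagent incubation.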

[17] = qHTS assay to identify small molecule agonists of the sonic hedgehog signaling (Shh) pathway (AID 1259368; calls by dose curve;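 note: NIH/3T3-derived 3T3Gli1-Luc cells carrying a stable Gli1-driven firefly luciferase reporter; series mostly up to about 92 µM; nearly all actives have a fitted effect of over 15% in size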)
Procedure, shortened: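 Cells of a mouse NIH/3T3 clone stably expressing luciferase under the Gli1 transcriptional response element are exposed to test chemicals for 24 hr at 37 C. Pathway activation is detected as a rise in luminescence.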

[18] = A CellTox Green Cytotoxicity Assay to monitor cytotoxicity in HepG2 cells - 32 hour (AID 1224883); note: nearly all actives have a fitted effect of over 50% in size
Procedure, shortened: as §1
% is set by controls: 0 for no effect and ±100 for the full control effect.

C=CC[N+]1([C@H]2C[C@H]3[C@@H]4CC[C@H]5C[C@H](OC(C)=O)[C@@H](N6CCCCC6)C[C@]5(C)[C@H]4CC[C@]3(C)[C@H]2OC(=O)CC)CCCCC1
inactive: Potency [1] | Potency [2] | Potency [3] | Potency [4] | Potency [5] | Potency [6] | Potency [7] | Potency [8] | Potency [9] | Potency [10] | Potency [11] | PLD induction [12] -0.411% [at 7.66 µM] | Potency [13] | outcome [14] | Potency [15] | Potency [16] | outcome [17]

O=C1c2cccc(O)c2C(=O)c2c(O)cc(CO)cc21
inactive: Potency [2] | Potency [6] | Potency [7] | Potency [8] | Potency [9] | Potency [10] | Potency [11] | Potency [13] | outcome [14] | Potency [15] | outcome [17]

c1ccc(CNCc2ccccc2)cc1
inactive: Potency [1] | Potency [3] | Potency [4] | Potency [5] | Potency [6] | Potency [7] | Potency [8] | Potency [9] | Potency [10] | Potency [11] | Potency [13] | outcome [14] | Potency [15] | Potency [16] | outcome [17]

CCN(CC)CCNC(C(=O)OCCC(C)C)c1ccccc1 (configuration not stated)
inactive: Potency [18] | Potency [2] | Potency [3] | Potency [4] | Potency [5] | Potency [6] | Potency [7] | Potency [8] | Potency [9] | Potency [10] | Potency [11] | Potency [12] | Potency [13] | outcome [14] | Potency [15] | outcome [17]

C=CC(=O)OCCOC(=O)CCC(=O)O
inactive: Potency [1] | Potency [18] | Potency [2] | Potency [3] | Potency [5] | Potency [6] | Potency [7] | Potency [9] | Potency [10] | Potency [13] | outcome [14] | Potency [15] | outcome [17]

Reference: PubChem BioAssay (Tox21)
